Our source for the growth, % of control values is PubChem BioAssay (NCATS).

The nature of the assay: qHTS profiling of the MIPE4 collection as inhibitors of Plasmodium falciparum (HB3) proliferation (AID 743347). Conditions: P. falciparum HB3 in erythrocytes, SYBR Green DNA, 72 h; at 28.5 µM (top of the series) unless noted. An excerpt:
Plasmodium falciparum is a virulent malarial parasite that kills 1-2 million people worldwide each year. Transmitted by mosquitoes, the sporozoite form of the parasite enters the blood stream to infect hepatocytes, where they become merozoites that infect red blood cells (erythrocytes). Within erythrocytes, merozoites begin a […] cycle of growth and division, after which the parasite is released to infect new red blood cells. Gametocytes, which form within erythrocytes as well, circulate in the bloodstream and are ingested by the mosquito, thereby completing the life cycle. To profile malarial isolates for differential chemical responses and to identify inhibitors of malarial growth, an assay that measures P. falciparum growth and replication within erythrocytes was employed. This assay uses a DNA binding fluorescent dye (SYBR Green) to detect parasite DNA following cell lysis. Because mature erythrocytes lack DNA, only Plasmodium-derived DNA is detected.
The SYBR Green viability assay was adapted from a method described previously (Plouffe et al., 2008). For screening 3 ul culture medium was dispensed into 1536 well black clear bottom plates (Aurora Biotechnologies) using a Multidrop Combi (Thermo Fisher Scientific Inc.), 23 nL compounds in DMSO were added by a pin tool (Kalypsys), and 5 ul of erythrocytes infected with P. falciparum (0.3% parasitemia, 2.5% hematocrit final concentration) were added. The plates were incubated at 37 C in a humidified incubator in 5% CO2 for 72 h, and 2 ul lysis buffer (20 mM Tris HCl, 10 mM EDTA, 0.16% saponin, 1.6% triton X, 10X SYBR Green I supplied as 10,000X […] by Invitrogen) was added to each well. The plates were mixed for 25 sec with gentle shaking and incubated overnight at room temperature in the dark. The following morning, fluorescence intensity at 485(14) nm excitation and 535(25) nm emission wavelengths was measured on an EnVision (Perkin Elmer) plate reader. Plate reads were normalized relative to the control inhibitor (0.29 uM artemisinin) and vehicle (DMSO) wells present on each plate and then corrected by an algorithm using vehicle-only control plates at the beginning and end of the compound plate stack.
(qHTS replaces the single test concentration by a dilution series.)
`O=S(=O)(N=Cc1c(O)ccc2ccccc12)c1cccs1`: the growth, % of control came out at 63.2%.
In the case of `COc1cc(Nc2ncc3c(n2)-c2ccc(Cl)cc2C(c2c(F)cccc2OC)=NC3)ccc1C(=O)O`, the growth, % of control was found to be 30.2%.
In turn, `CN([C@@H](Cc1ccc(OS(=O)(=O)c2cccc3cnccc23)cc1)C(=O)N1CCN(c2ccccc2)CC1)S(=O)(=O)c1cccc2cnccc12` showed a growth, % of control of 4.99%.
To `CC1(C)SCCN(S(=O)(=O)c2ccc(OCC#CCO)cc2)[C@@H]1C(=O)NO` belongs 112%.
To `CCOc1cc(C=C2C(=O)N(c3ccccc3)N=C2C)cc(Cl)c1OCC(=O)OC` belongs 98.7%; to `O=C1CCCC2=C1C(c1[nH]ncc1Cl)N=C(Nc1nc3ccccc3o1)N2` (stereo not given), 55.2%; to `NC[C@H](O)c1ccc(O)c(O)c1`, 82.4%.
The value for `COc1c(Cl)cc2c([nH]c3cnccc32)c1NC(=O)c1cccnc1C` was 4.33%; that for `Cc1[nH]c(=O)c(C#N)cc1-c1ccc2nccn2c1` was 68.7%.
For the compound `COc1cccc2cc(-c3nc(C4CCC(C(=O)O)CC4)n4ncnc(N)c34)[nH]c12` (stereo not given), the growth, % of control is 9.36%.
The value for `CC(C[N+](C)(C)C)OC(N)=O` (stereo not given) was 69.1%; that for `Cc1cccc(-c2[nH]c(C(C)(C)C)nc2-c2ccc3nccnc3c2)n1` was 6.8%; that for `Cc1cc(-c2ccc(CC(=O)Nc3ccc(-c4cccnc4)cc3)cc2)ccn1` was 63.6%.
To `NC(=O)c1ccc(I)c([N+](=O)[O-])c1` belongs 96%; to `CCCCCCCc1ccc(CCc2cccc(O)c2C(=O)O)cc1`, 81.6%; to `CNC[C@H](O)c1cccc(O)c1`, 92.6%.
The value for `CN[C@@H](C)C(=O)N[C@H]1CCCC[C@H]2CC[C@@H](C(=O)N[C@@H](c3ccccc3)c3cn(CCCCc4ccc(CCCCn5cc([C@@H](NC(=O)[C@@H]6CC[C@@H]7CCCC[C@H](NC(=O)[C@H](C)NC)C(=O)N76)c6ccccc6)nn5)cc4)nn3)N2C1=O` was 3.6%; that for `CC(C)(Sc1ccc(CCN(CCCCC2CCCCC2)C(=O)NC2CCCCC2)cc1)C(=O)O` was 78.8%.
As to `OC(CN1CCC(Cc2ccc(F)cc2)CC1)c1ccc(Cl)cc1` (stereo not given), the growth, % of control stood at 46.6%.
Compound `N#CC[C@H](C1CCCC1)n1cc(-c2ncnc3[nH]ccc23)cn1` returned a growth, % of control of 40.5%.
The value for `Cc1cnc(Nc2ccc(OCCN3CCCC3)cc2)nc1Nc1cccc(S(=O)(=O)NC(C)(C)C)c1` was 2.63%; that for `Clc1cccc(Cl)c1NC1=NCCN1` was 70.5%.
To `O=C(O)[C@@H](c1ccc(OCc2ccc3ccccc3n2)cc1)C1CCCC1` belongs 84.3%; to `O=C(c1cc(Cc2n[nH]c(=O)c3ccccc23)ccc1F)N1CCN(C(=O)C2CC2)CC1`, 35.9%.
`NC(=O)c1cnccn1`: the growth, % of control worked out at 105%.
In turn, `Cc1n[nH]c(C)c1Cc1sc2c(c1C(=O)N1C[C@H](O)CO1)c(=O)n(C)c(=O)n2CC(C)C` had a growth, % of control of 145%.
On to `CC(C)OC(=O)C1=CN(C(=O)c2ccc(F)c(F)c2)CC(C)(C)c2c1[nH]c1ccccc21`, for which the growth, % of control came out at 46.5%.
Consider `CS(=O)(=O)c1ccc(C(=O)Nc2ccc(Cl)c(-c3ccccn3)c2)c(Cl)c1`, for which the growth, % of control is 92.4%.
`Cc1[nH]c(=O)c(C#N)cc1-c1ccncc1` had a growth, % of control of 9.94%.
To `C[C@H](NC(=O)Cc1cc(F)cc(F)c1)C(=O)N[C@@H]1C(=O)N(C)c2ccccc2-c2ccccc21` belongs 3.07%; to `CN(C)C(=O)c1ccc(S(=O)(=O)c2ccc(NC(=O)[C@@](C)(O)C(F)(F)F)c(Cl)c2)cc1`, 62%.
To `CC1(C)Cc2c(-c3ccccc3)c(-c3ccc(Cl)cc3)c(CC(=O)O)n2C1` belongs 82.7%; to `Cc1ccc(-n2nc(C(C)(C)C)cc2NC(=O)Nc2ccc(OCCN3CCOCC3)c3ccccc23)cc1`, 72.4%; to `CNC(=O)c1ccc(C)c(-n2c(C)cc(OCc3ccc(F)cc3F)c(Br)c2=O)c1`, 93.8%.
The value for `Cc1cc2c(F)c(Oc3ncnn4cc(OC[C@@H](C)O)c(C)c34)ccc2[nH]1` was 76.7%.
For `CCC(C)n1ncn(-c2ccc(N3CCN(c4ccc(OC[C@H]5CO[C@](Cn6cncn6)(c6ccc(Cl)cc6Cl)O5)cc4)CC3)cc2)c1=O` (stereo not given in full), the growth, % of control was determined as 4.47%.
Take `COc1ccc(COc2cc3oc(=O)c4cc(C(C)O)ccc4c3cc2OC)cc1` (stereo not given): the growth, % of control was found to be 46.1%.
On to `Clc1ccc(Nc2nnc(Cc3ccncc3)c3ccccc23)cc1`, for which the growth, % of control came out at 53.1%.
To `C#Cc1cccc(Nc2ncnc3cc(OCCOC)c(OCCOC)cc23)c1` belongs 4.75%; to `CCN(CC)CCCC(C)Nc1ccnc2cc(Cl)ccc12` (stereo not given), 41.8%.
